# Screens as filed in PubChem BioAssay.
# Shown are actives, neighbours in structure and some others; about 2.2% of the full set was active somewhere.
# Efflux pump mplx – blocks antifungal efflux pumps in multiplex yeast assay. S. cerevisiae Candida pump triplex, Nile Red efflux. inhibition, % at 10 µM. 330,000 tested, 0.44% active. AID 485275;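 active means plate passing quality check with inhibition over a set limit, or well fluorescence over plate mean plus 4 SD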;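 further: Nile Red retained in pooled yeast measured as flow cytometry median fluorescence; 0% = buffer negative control and 100% = Enniatin B positive control; higher means more Nile Red kept so more efflux inhibition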
# HGIII-sPLA2 inh – Blocks human group III sPLA2 activity; inhibition, % at 12.2 µM; Q9NZ20; QFRET BODIPY PC-A2 liposome hydrolysis, fluorescence; 370,000 tested, 0.56% active;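 active means inhibition above mean plus 3 SD of compounds lying within the high and low control bounds, cut at about 19% in these data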;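 further: 0% = median of test compound wells and 100% = no enzyme DMSO wells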
# Target sequence (Q9NZ20 whole entry, looked up): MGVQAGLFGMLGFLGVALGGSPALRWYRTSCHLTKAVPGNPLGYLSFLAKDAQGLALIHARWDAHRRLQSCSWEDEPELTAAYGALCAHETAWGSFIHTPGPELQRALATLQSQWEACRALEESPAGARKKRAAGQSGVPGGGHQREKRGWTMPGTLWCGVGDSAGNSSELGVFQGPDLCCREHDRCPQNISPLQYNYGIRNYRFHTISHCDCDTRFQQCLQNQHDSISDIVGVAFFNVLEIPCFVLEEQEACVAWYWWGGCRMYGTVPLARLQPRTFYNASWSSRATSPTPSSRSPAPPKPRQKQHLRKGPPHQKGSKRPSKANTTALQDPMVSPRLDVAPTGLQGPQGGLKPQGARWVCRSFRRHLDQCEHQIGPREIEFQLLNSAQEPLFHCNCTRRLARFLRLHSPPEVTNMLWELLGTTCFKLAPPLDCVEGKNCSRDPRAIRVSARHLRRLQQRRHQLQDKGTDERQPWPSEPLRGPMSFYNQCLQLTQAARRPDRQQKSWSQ
# SUMO Mot1 rescue – blocks SUMOylation pathway, rescuing yeast Mot1-301 growth; S. cerevisiae Mot1-301 growth rescue, ATP luminescence, 38.5C; percent above DMSO median, 100 means doubled; growth rescue, % at 18.8 µM; 320,000 tested, 1% active; AID 2716;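 active means every valid replicate shows activation above 250% relative to neutral control wells; inactive means the rest, any valid replicate at or below 250%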;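 further: OY570 slx delta 5 strain wells were the positive control but not used for scaling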
# SKN-1 inh – blocks SKN-1 activity in C. elegans. C. elegans VP596 Pgst-4::GFP/RFP ratio, acrylamide-induced, 24 h. inhibition, % at 21.8 µM. 360,000 tested, 0.49% active;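 active means interference check ratio from 0.5 to 1.5 plus GFP to RFP signal ratio inhibition reaching or exceeding a fixed threshold, cut at about 30% in these data, passing the limit was not always enough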
# hGIII sPLA2 conf – human GIII-sPLA2 inhibition, confirmation | recombinant hGIII-sPLA2, BODIPY PC-A2 QFRET fluorescence | inhibition, % at 12.2 µM | 2,000 tested, 34% active | shares compounds with HGIII-sPLA2 inh;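 active means mean inhibition across triplicates above the hit cutoff set in the earlier primary screen, cut at about 19% in these data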;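 further: 0% = enzyme with DMSO and 100% = DMSO wells lacking enzyme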
# BODIPY interf – optically interferes with 535nm fluorescence in sPLA2 counter-screen. BODIPY FL product fluorescence interference, QFRET. AID 743282. shares compounds with HGIII-sPLA2 inh. 2,000 tested, 8.5% active. inhibition, % at 12.2 µM;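 active means average inhibition above the solvent-only control mean plus 3 SD, cut at about 6% in these data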;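 further: 0% = DMSO with substrate plus product and 100% = DMSO with substrate alone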
# BODIPY interf DR – counter-screen for HGIII-sPLA2 inhibitors: 535nm fluorescence interference, dose response; 240 tested, under 10 active; shares compounds with HGIII-sPLA2 inh; BODIPY FL product fluorescence interference, cell-free; IC50, µM;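 active means IC50 at or below 10 µM; inactive means IC50 above 10 µM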
# * = called active by the depositor; . = no result shown.
SMILES,Efflux pump mplx,HGIII-sPLA2 inh,SUMO Mot1 rescue,SKN-1 inh,hGIII sPLA2 conf,BODIPY interf,others
CC(NC(=O)/C(C#N)=C/c1ccco1)c1ccccc1 (configuration not stated),0,20*,-15,-1,0,-3,
CCCCC(=O)NC(c1cccs1)c1cc(Cl)c2cccnc2c1O (configuration not stated),0,24*,-6,8,32*,0,BODIPY interf DR=>122
Cc1ccc(NC(=O)Cn2cccc2C2=NC(c3ccccc3)CO2)cc1C (configuration not stated),1,21*,3,2,-7,-13,
CC(=O)c1ccc(-n2nnnc2SCC(=O)Nc2sc(C)c(C)c2C#N)cc1,0,19*,-3,3,4,-11,
COCCCN(C(=O)c1cc2c(s1)CCCCC2)c1c(N)n(Cc2ccccc2)c(=O)[nH]c1=O,0,-5,.,-1,.,.,
CN1CCCCC(NC(=O)c2ccc3ccccc3c2)C1=O (configuration not stated),.,2,.,.,.,.,
CN(c1cccnc1)c1ccc(NC(=O)CCc2c[nH]c3ccccc23)cc1Br,.,-16,.,.,.,.,
CCNc1nc(NC(C)C)nc(N(n2cnnc2)S(=O)(=O)c2ccc(C)cc2)n1,0,8,126,4,.,.,
N#Cc1ccccc1Cn1c(=O)n(CCCC(=O)NCc2ccc3c(c2)OCO3)c(=O)c2ccccc21,0,21*,.,4,-2,-10,
O=C(NNC(=S)NC1CCCCC1)c1ccccc1Br,0,21*,7,12,29*,-3,BODIPY interf DR=>122
COc1ncccc1C(=O)NC1CCCc2c1cnn2-c1ccc(C)c(C)c1 (configuration not stated),0,-3,-20,-2,.,.,
CC(C)C(C(=O)NCc1ccccc1)N1CCN(c2ccccc2F)CC1 (configuration not stated),.,4,.,0,.,.,
Cc1cccnc1NC(=S)Nc1ccc(F)cc1F,0,20*,9,17,21*,-4,
Cn1c(CSCc2ccc(F)cc2)n[nH]c1=S,0,17,164,18,.,.,
COC(=O)c1c(C)[nH]c(C=Nc2ccc(OC)cc2)c1C,0,-1,-18,2,.,.,
CCCc1nccn1S(=O)(=O)c1cc(OC)ccc1OC,0,2,.,-8,.,.,
CCC(C)NC(=S)N(Cc1cc2cc(C)ccc2n2nnnc12)CC(C)(C)NC(C)C (configuration not stated),0,21*,-21,4,6,-8,
CCC(CC)COC(=O)C1=C(C)NC(=O)NC1c1ccc(N(C)C)cc1 (configuration not stated),0,24*,-5,-4,23*,-7,
C=CCn1c(O)c(N=NC(=S)Nc2ccccc2F)c2ccccc21,0,20*,.,0,32*,13*,
Cc1ccc(NC(=O)CCN2CCN(CCO)CC2)cc1Br,0,23*,-6,8,-5,-3,
COCCNC(=O)/C(C#N)=C/c1c(N2CC(C)OC(C)C2)nc2ccccn2c1=O (configuration not stated),0,21*,-9,-3,3,-8,
Cc1ccc(NC(=O)NNC(=O)c2cc3ccccc3cc2O)cc1C,0,28*,50,-5,26*,3,
CCOC(=O)c1cc2sccc2n1CC(=O)Nc1ccc(OC)cc1OC,0,21*,-22,-2,-25,-18,
O=C(NNC(=S)Nc1ccc(Br)cc1)c1ccccc1,0,20*,-26,22,22*,6.7*,
COc1ccccc1NC(=O)NNC(=O)c1ccc2ccccc2c1O,0,30*,2,23,36*,5,BODIPY interf DR=>122
SMILES,Efflux pump mplx,HGIII-sPLA2 inh,SUMO Mot1 rescue,SKN-1 inh,hGIII sPLA2 conf,BODIPY interf,others
CNC(=S)N1CCN(c2nc(-c3ccc(F)cc3)cs2)CC1,0,20*,-8,-1,14,-1,
COCCNC(=O)c1cc2c(s1)-c1ccc(Cl)cc1SC2,0,-4,-13,9,.,.,
O=c1c2ccccc2nc(SCc2nnc(-c3ccccc3Br)o2)n1-c1ccccc1,0,-4,35,6,.,.,
N#C/C(C(N)=O)=c1/ccc2c(c1)N1C3=C(CCCC3)CC3CCCCC31N=2 (configuration not stated),0,26*,-54,.,45*,1,BODIPY interf DR=>122
CCCOc1ccccc1C1NC(=O)NC(C)=C1C(=O)OCCOC (configuration not stated),0,21*,-12,-12,2,-1,
C=CCn1c(=S)[nH]c2nc3c(cc2c1=O)CCCC3,0,23*,46,8,12,-1,
CC1(C)CC(=O)C=C(Nc2ccccn2)C1,0,3,3,5,.,.,
COCCNC(=S)N(C)[C@H]1C[C@H]2c3cc(N4CCN(C)CC4)ccc3CCN2C(=O)[C@H]1[C@H](C)O,.,8,.,10,.,.,
O=S1(=O)CC2c3ccccc3CN2CN1CCc1ccccc1 (configuration not stated),.,4,.,.,.,.,
N/C(=N\OC(=O)COc1ccc(Br)cc1)c1ccncc1,0,20*,7,0,-1,-10,
CCCOC(=O)CCCCC1SCC(NC(=O)OC)C1NC(=O)OC (configuration not stated),0,20*,93,11,-2,-9,
NC(=S)Nn1c(-c2ccccc2)nc2ccccc2c1=O,0,19*,-2,-4,6,0,
CCOC(=O)c1cnc(-c2cccc(OC)c2)[nH]c1=O,0,4,7,12,.,.,
CCC(=O)N1N=C(c2ccc(C)cc2)CC1c1ccco1 (configuration not stated),0,-10,193,-10,.,.,
COc1cc(CNc2ccc3[nH]c(=O)[nH]c3c2)ccc1OCc1ccccc1F,0,24*,12,13,24*,-1,
CCCNC(=O)CN1CCN(c2cc3ccccc3c(Cl)n2)CC1,0,-3,-7,0,.,.,
COc1ccc(C2=Nc3ccccc3NC(=O)C2N(C(=O)c2cnc(C)cn2)c2ccc(N3CCOCC3)cc2)cc1 (configuration not stated),.,-8,.,6,.,.,
O=C(NCc1ccccc1Cl)c1csc([C@@H]2O[C@H](CO)[C@H](O)[C@H](O)[C@H]2O)n1,.,-2,.,2,.,.,
COC(=O)c1cc2c(c3c4cc(F)ccc4n(S(=O)(=O)c4ccc(C)cc4)c13)C(=O)N(c1ccc(OC)cc1)C2,.,6,.,.,.,.,
Cc1ccc(C)c(NC(=S)Nc2ncccc2C)c1,0,19*,-8,1,10,-8,
COc1ccc(N(CC(=O)NC2CCS(=O)(=O)C2)S(=O)(=O)c2ccc(Cl)c(Cl)c2)cc1 (configuration not stated),.,-2,.,-2,.,.,
COc1ccc2c(c1)C1NC(=S)N[C@@](C)(O2)C1C(=O)Nc1ccccc1 (some centres not stated),0,21*,-11,14,24*,-3,
CCN(C(=O)COC(=O)Cn1c(=O)oc2ccccc21)c1c(N)n(Cc2ccccc2)c(=O)[nH]c1=O,.,5,.,11,.,.,
C[C@]12Cc3ccccc3C1CC1=N[C@@H](c3ccc(C(F)(F)F)cc3)O[C@@]13C[C@@H]2C(=O)N3C1CCN(Cc2ccccc2)CC1 (some centres not stated),.,-2,.,.,.,.,
